# From PubChem BioAssay (NCI)
# About 83,000 compounds went through this panel and 20% of them were active in at least one assay; those are over-represented in the sample as a whole.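 Values shown are percent growth following 48 h exposure of cells in 96-well plates to a single concentration of compound; below 10 was considered active.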 Values without a mark were called inactive. Activity calls are given as the source filed them.
# Test system: T-47D breast
# Assay: NCI-60 one-dose screen, 48 h (100 = growth as untreated, 0 = no growth, -100 = all killed)
# Conditions: 10 µM unless noted
row,SMILES,growth [%]
1,COc1ccc(-c2nc3c(N)c(CO)cnc3s2)cc1,89.2
2,COc1ccc2c(c1)c(/C(O)=C1\COC(=O)C1=O)cn2Cc1ccc(F)cc1,114
3,Cc1ccc(/C=C/C(=O)c2cccc(OCCCOc3cccc(C(=O)/C=C/c4ccc(C)cc4)c3)c2)cc1,58.4

# Test system: BT-549 breast
# Assay: as above
# Conditions: 10 µM unless noted
row,SMILES,growth
1,CCOc1ccc(-n2nc(C(=O)NCc3ccccc3OC)nc2-c2cc(OC)c(OC)c(OC)c2)cc1,33.9%
2,O=C(CCCCCCN1CC(=O)N2[C@H](c3ccc(Br)cc3)c3[nH]c4ccccc4c3C[C@@H]2C1=O)NO,55.1%
3,CCN1C(=O)N(CC)C2Nn3c(s/c(=C\c4ccccc4Br)c3=O)=NC21 (configuration not stated),19%
4,COC(=O)c1nc(-c2ccccc2)oc1S(=O)(=O)NCC(c1ccc(Cl)cc1)N1CCOCC1 (configuration not stated),56%
5,CC1=C(C(=O)Nc2nc(-c3ccc(Cl)cc3)cs2)[C@H](c2ccc(O)cc2)NC(=O)N1,90.4%
6,COc1ccc(C(=O)c2cc3c(N)c(C(=O)Nc4ccccc4)sc3nc2C)cc1,60.6%
7,C#CC#CC#CC#CC#CC#CC#CC#CC[C@@H]1OC[C@@H](COC(=O)O[C@@H](C(=O)O[C@H]2C[C@@]3(O)[C@@H](OC(=O)c4ccccc4)[C@@H]4[C@]5(OC(C)=O)CO[C@@H]5C[C@H](O)[C@@]4(C)C(=O)[C@H](OC(C)=O)C(=C2C)C3(C)C)[C@@H](NC(=O)c2ccccc2)c2ccccc2)O1,17%
8,CNCc1cccc2c1OCCOCCOCCNS(=O)(=O)c1ccc(cc1)-c1cnc(N)c(n1)C(=O)N2,28.3%
9,CC1(C)OB(O)c2cc(-c3nc4ccc5[nH]ncc5c4c4c3CCCC4)ccc21,74.9%
10,COc1ccc(/C=C2\COc3ccc(O)cc3C2=O)cc1,87.8%
11,CN1C(=O)/C(=C/c2ccc(C(=O)Nc3ncc(Cc4cccc(Cl)c4)s3)cc2)SC1=S,57%
12,CN(C)c1ccc(-c2nc(-c3ccccc3)c(-c3ccccc3)[nH]2)cc1,104%
13,Cc1n[nH]c2ccc(Br)cc2c1=O,95.7%
14,CCOc1cccc(/C=N/NC(=O)c2cccc(Nc3ccnc(C(F)(F)F)c3)c2)c1O,48.5%
15,COc1ccc(CNc2c3ccccc3nc3ccccc23)c(OC)c1,66.7%
16,COc1ccc2c(c1)c(-c1nc(-c3c[nH]c4ncccc34)cs1)cn2CCO,41.7%
17,COc1ccc(C(O)c2cc3c(N)c(C(=O)Nc4cccc(Cl)c4C)sc3nc2C)cc1 (configuration not stated),17.7%
18,CC1CCN(C(=S)SCC(=O)NC(=O)c2ccccc2)CC1,106%
19,CS(=O)(=O)Nc1cc(-c2ccc3ncc(C#N)c(Nc4ccc(F)c(Cl)c4)c3c2)cnc1Cl,-14.5% (active)
20,CCN1C(=O)N(CC)C2C1NN=c1s/c(=C3\C(=O)N(CC(C)C)c4ccccc43)c(=O)n12 (configuration not stated),17.5%

row,SMILES,growth
1,O=C(CI)NC(=O)NC(=O)NCc1ccccc1,37.2%
2,CCn1cc(CNc2ccc(C(=O)Nc3cc4cc(OC)c(OC)cc4c(C)n3)cc2)cn1,24.6%
3,C=CCN1C(=O)c2cccc3c(N4CCOCC4)ccc(c23)C1=O,-47.8% (active)
4,CC1=C2[C@@H](CC1)[C@]1(C)O[C@@](c3ccccc3)(C[C@H]1OC(=O)CO)[C@H]2OC(=O)/C=C/c1ccccc1,0.952% (active)
5,CSc1nc(C)c([N+](=O)[O-])c(N)n1,98.9%
6,CCOC(=O)c1c(C)nc2c(c1N)/C(=C/c1ccc(OC)cc1)C(=O)N2Cc1ccccc1,63.6%
7,CCN(CC)Cc1cc(Nc2ccnc3cc(Cl)ccc23)ccc1O,95.5%
8,Cc1ccc(-c2nc3nc(-c4ccccc4)nc(N4CCCN(S(C)(=O)=O)CC4)c3o2)cc1,94.2%
9,CCCCCN(CCCCC)CC(O)c1cc(C)c2ccc3cc(C(C)C)ccc3c2c1 (configuration not stated),90.5%
10,NC(N)=NS(=O)(=O)c1ccc(NC2=C(I)C(=O)c3ncccc3C2=O)cc1,108%
11,O=C1/C(=C\c2ccccn2)c2ccccc2N1c1c(Cl)cccc1Cl,-17.7% (active)
12,CCCCNC(=O)Oc1ccc(/C(=C(/C)Cc2ccc(OC)cc2)c2ccc(OCCN3CCCCC3)cc2)cc1,81.9%
13,O=C(/C=C/c1ccc(Cl)cc1)c1cccc(OCCCOc2cccc(C(=O)/C=C/c3ccc(Cl)cc3)c2)c1,105%
14,Cc1ccc(/C=C(\C#N)n2nnc3cc(F)c(F)cc32)cc1,-18.4% (active)
15,O=P(O)(O)OCC1OC(n2cnc3c(NCc4ccco4)ncnc32)C(O)C1O (configuration not stated),-12.3% (active)
16,O=C(C1=Cc2cc3ccccc3n2Cc2cnnn21)c1ccc(O)cc1,54.8%
17,COc1ccc(-c2nc3c(N)c(CO)cnc3s2)cc1,104%
18,COc1ccc2c(c1)c(/C(O)=C1\COC(=O)C1=O)cn2Cc1ccc(F)cc1,110%
19,Cc1ccc(/C=C/C(=O)c2cccc(OCCCOc3cccc(C(=O)/C=C/c4ccc(C)cc4)c3)c2)cc1,79.7%
